# A selection: hits, their analogues and other compounds. The true share with any hit is near 1.1%.
# AmpC inh detg = blocks E. coli AmpC beta-lactamase in detergent assay; P00811; AmpC hydrolysis of nitrocefin, absorbance 480 nm, 0.01% Triton; Potency, µM (top dose mostly 114 µM), for the others: top-dose activity change, negative = inhibition, usual class: inhibitors; 370,000 compounds, 0.041% hits;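 also: 0% = no-compound wells and -100% = no-enzyme wells; nearly all actives have a fitted effect of over 25% in size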
# Target sequence (P00811 whole entry, looked up): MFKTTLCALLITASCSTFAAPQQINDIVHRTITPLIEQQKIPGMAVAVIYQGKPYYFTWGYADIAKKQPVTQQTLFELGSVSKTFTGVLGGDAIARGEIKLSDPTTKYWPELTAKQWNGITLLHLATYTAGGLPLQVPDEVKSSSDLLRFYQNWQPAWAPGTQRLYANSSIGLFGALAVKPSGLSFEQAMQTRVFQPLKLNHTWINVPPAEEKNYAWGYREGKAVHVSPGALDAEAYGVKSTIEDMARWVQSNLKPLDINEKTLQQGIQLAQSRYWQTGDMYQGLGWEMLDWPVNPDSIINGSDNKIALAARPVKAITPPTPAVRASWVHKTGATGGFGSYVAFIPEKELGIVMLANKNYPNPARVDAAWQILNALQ
#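 20 mM phosphate pH 7.0 + 0.01% (detergent screen) or 0.0001% Triton X-100; 5.3 nM AmpC reagent; cpd preinc 15 min RT; nitrocefin (800 uM stock) to start; A480 q20 s × 4 min; Activity was normalised to no-enzyme and no-compound control wells.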
# SARS PLpro yeast = SARS-CoV PLP inhibition in yeast; S. cerevisiae expressing SARS-CoV PLpro, growth rescue; Potency, µM (top dose mostly 32.9 µM), inactives show at the top dose activity, positive = growth rescue, most hits filed as activators; 330,000 compounds, 0.19% hits; calls by dose curve; also: 0% is about no effect; nearly all actives have a fitted effect of over 55% in size
# AmpC no deterg = AmpC beta-lactamase inhibition without detergent; Potency, µM (series often up to 57.1 µM), inactives show at the top dose activity change, negative = inhibition, most hits filed as inhibitors; 330,000 compounds, 0.52% hits; P00811; AmpC nitrocefin hydrolysis, absorbance 480 nm, 0.0001% Triton;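 also: plate controls were no compound for no effect and no enzyme for full effect; nearly all actives have a fitted effect of over 20% in size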
#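 AmpC (5.3 nM in the dispensed reagent) in 20 mM phosphate pH 7.0 with 0.01% (detergent screen) or 0.0001% Triton X-100 was preincubated with compounds for 15 min at room temperature. Nitrocefin was then added from an 800 uM solution, and hydrolysis was followed at 480 nm.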
# Giardia FBPA inh-1 = Giardia lamblia aldolase inhibition; A8B2U2; purified Giardia FBPA; Potency, µM (doses to about 59.6 µM), inactives show at the highest dose activity, negative = inhibition, most hits filed as inhibitors; 290,000 compounds, 0.71% hits; also: % is scaled to controls: 0 for no effect and ±100 for the full control effect; nearly all actives have a fitted effect of over 55% in size
#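 Giardia FBPA (40 nM reagent) was preincubated 10 min at RT with compound (up to 57.5 uM final), then substrate plus GAPDH/TPI/NAD/arsenate coupling system with diaphorase/resazurin was added; resorufin fluorescence (525/598 nm) was read after 20 min.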
# Giardia growth = blocks growth of Giardia lamblia trophozoites; Potency, µM (doses to about 57.5 µM), inactives show top-dose activity change, negative = inhibition, actives largely listed as inhibitors; 1,500 compounds, 5% hits; AID 2785; shares compounds with Giardia FBPA inh-1; Giardia lamblia trophozoite growth inhibition;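 also: trophozoites exposed to compound for 48 h at 37 °C; % is scaled to controls: 0 for no effect and ±100 for the full control effect; nearly all actives have a fitted effect of over 70% in size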
# Mammalian tox = toxic to mammalian cells in Giardia aldolase counter-screen | shares compounds with Giardia FBPA inh-1 | mammalian cell viability counter-screen, qHTS | Potency, µM (top dose mostly 57.5 µM), inactives show at the top dose viability change, negative = toxicity, actives largely listed as inhibitors | 1,500 compounds, 4% hits | AID 2786;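 also: Chinese hamster ovary cells used as mammalian cytotoxicity surrogate; viability measured as cellular ATP by luminescence; compound exposure lasted 48 h before reading; % is scaled to controls: 0 for no effect and ±100 for the full control effect; nearly all actives have a fitted effect of over 60% in size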
# Giardia FBPA inh-2 = confirmation of Giardia fructose-bisphosphate aldolase inhibitors | shares compounds with Giardia FBPA inh-1 | purified Giardia aldolase enzyme activity, qHTS | Potency, µM (doses to about 57.5 µM), for inactives: top-dose activity change, negative = inhibition, hits mostly inhibitors | 1,500 compounds, 5% hits | AID 2787; also: % is scaled to controls: 0 for no effect and ±100 for the full control effect; nearly all actives have a fitted effect of over 45% in size
# Rabbit FBPA inh = selectivity test for Giardia aldolase inhibitors: rabbit aldolase. Potency, µM (top dose mostly 57.5 µM), for inactives: at the highest dose activity, negative = inhibition, most hits filed as inhibitors. 1,500 compounds, 4% hits. Rabbit muscle FBPA enzyme inhibition, selectivity counter-screen. shares compounds with Giardia FBPA inh-1; also: % is scaled to controls: 0 for no effect and ±100 for the full control effect; nearly all actives have a fitted effect of over 60% in size
# Target sequence (P00883 whole entry, looked up): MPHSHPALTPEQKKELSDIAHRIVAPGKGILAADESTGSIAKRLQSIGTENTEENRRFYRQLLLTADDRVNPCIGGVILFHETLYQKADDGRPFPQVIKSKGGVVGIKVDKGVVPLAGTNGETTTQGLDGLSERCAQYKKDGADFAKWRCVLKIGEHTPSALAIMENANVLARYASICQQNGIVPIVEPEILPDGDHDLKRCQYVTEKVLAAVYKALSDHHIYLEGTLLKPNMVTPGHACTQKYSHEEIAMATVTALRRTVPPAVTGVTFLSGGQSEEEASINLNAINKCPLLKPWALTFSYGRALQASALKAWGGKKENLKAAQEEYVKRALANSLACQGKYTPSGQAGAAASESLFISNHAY
# GAPDH coupling = counter-screen for Giardia aldolase inhibitors: GAPDH coupling enzyme. shares compounds with Giardia FBPA inh-1. GAPDH coupling enzyme counterscreen, biochemical, qHTS. Potency, µM (doses to about 57.5 µM), without a hit: at the top dose activity change, negative = inhibition, hits mostly inhibitors. 1,500 compounds, 6% hits. AID 2795; also: % is scaled to controls: 0 for no effect and ±100 for the full control effect; nearly all actives have a fitted effect of over 55% in size
# * marks the source's active call; other numbers are inactive results; ? = inconclusive; . = no result shown; [ ] = dose if it differs, or a comment. Unless noted, calls follow the shape of the dose curve; as a rule, active = well fitted curve in the direction sought with a large enough effect; inconclusive = small, poorly fitted or top-dose-only effect, or another doubt; inactive = no such curve, though single readings can be large; an effect the other way counts as inactive or inconclusive. Potency is read from the fitted curve at half-maximal effect.
SMILES,AmpC inh detg,SARS PLpro yeast,AmpC no deterg,Giardia FBPA inh-1,Giardia growth,Mammalian tox,Giardia FBPA inh-2,Rabbit FBPA inh,GAPDH coupling
COc1ccc(S(=O)(=O)N2CCN(C3CC4CCC3C4)CC2)cc1 (configuration not stated),-7%,2%,-13%,-23%,.,.,.,.,.
Cc1oc2ccc(O)c(CN3CCN(Cc4ccccc4)CC3)c2c1C(=O)Nc1cccc(Cl)c1C,18%,.,.,.,.,.,.,.,.
CN(C)S(=O)(=O)c1cccc(C(=O)NC(=S)N(CCC#N)Cc2cccnc2)c1,-7%,2%,-27%,5.6µM*,6%[38.3 µM],-6%,4%,2%,-6%
CO[C@@H](CCO)C[C@H]1O[C@H](C(=O)OC(C)C)CC[C@@H]1C,.,.,.,3%,.,.,.,.,.
Cc1nnc(SCC2=C(C(=O)O)N3C(=O)C(NC(=O)Cn4ncc(Cl)c4C)C3SC2)s1 (configuration not stated),-1%,-4%,-17%,20µM*,-21%,-4%,-8%,-5%,0%
CCn1ncc(NC(=S)Nc2ccc3c(c2)OCO3)c1C(N)=O,?,0%,-21%,18µM*,-20%[10.4 µM],-12%,-23%,-10%,-9%
COc1ccccc1-c1n[nH]c(=S)n1N,-9%,2%,6%,16µM*,12%,-10%,4%,6%,8%
CCCC1([C@H](O)C/C=C/[C@H]2[C@H](O)CC(=O)[C@@H]2CCCCCCC(=O)OC)CCC1,.,.,.,-1%,.,.,.,.,.
COc1ccccc1-n1c(CNC(=O)c2ccco2)n[nH]c1=S,4%,?,-12%,11µM*,52%,9%,2%,1%,13%
COC(=O)c1ccc(OCC2c3cc(OC)c(OC)cc3CCN2C(=O)c2cccc(C)c2)cc1 (configuration not stated),-1%,.,.,.,.,.,.,.,.
Cc1cc(SCNC(=O)c2ccccc2)ncn1,6%,-1%,-23%,14µM*,?,-12%,2%,12%,11%
N#CCCN(Cc1cccnc1)C(=S)NC(=O)c1ccco1,4%,2%,11%[11.4 µM],10%,.,.,.,.,.
COc1cccc(-c2nc(CS(=O)(=O)CC(=O)Nc3ccccc3C)c(C)o2)c1,-5%,-11%,-2%,0%,.,.,.,.,.
N#CCCN(Cc1ccccc1)C(=S)NC(=O)c1ccccc1,-6%,-5%,-17%,16µM*,20%,5%,5%,7%,6%
O=c1/c(=C\c2cc([N+](=O)[O-])cc([N+](=O)[O-])c2O)sc2nc3ccccc3n12,?,2%,-46%,16µM*,.,.,.,.,.
O=S(=O)(Nc1cccc(-c2ccc(N3CCCCCC3)nn2)c1)c1ccccc1F,-8%,-1%,-45%,9%,.,.,.,.,.
COc1cc(NCc2ccc3nc(N)nc(N)c3c2C)cc(OC)c1OC,.,.,.,5.6µM*,.,.,.,.,.
O=C(O)c1ccccc1SSc1ccccc1C(=O)O,-5%,1%,-13%,-5%,.,.,.,.,.
COc1ccccc1CCNC(=O)Cn1ccc2cc(S(=O)(=O)N3CCCCC3)ccc21,0%,.,.,.,.,.,.,.,.
Cc1ccc(S(=O)(=O)N2CCN(C3CC4CCC3C4)CC2)cc1 (configuration not stated),0%,0%,-20%,14µM*,18%,-1%,3%,0%,14%
CCn1c(CSc2nnc3ccccn23)nc2cc(C(=O)O)ccc21,?,9%,-16%,-28%,.,.,.,.,.
COc1cccc(OC)c1C(=O)NC(C)CCc1ccccc1 (configuration not stated),?,-20%,-8%,0%,.,.,.,.,.
O=C(OCCN1CCOCC1)c1cccc(F)c1,9%,7%,-21%,-21%,.,.,.,.,.
CCc1nnc(N/N=C/c2c(Cl)cccc2Cl)n1N,-2%,-15%,82%,?,.,.,.,.,.
COC[C@H]1OC=C[C@@H](OC)[C@@H]1OC,.,.,.,0%,.,.,.,.,.
SMILES,AmpC inh detg,SARS PLpro yeast,AmpC no deterg,Giardia FBPA inh-1,Giardia growth,Mammalian tox,Giardia FBPA inh-2,Rabbit FBPA inh,GAPDH coupling
Cc1ccc(-c2csc(NC(=S)NC(=O)/C=C/c3ccco3)n2)cc1,0%,-4%,4µM*,.,.,.,.,.,.
COc1ccc(SCCN2CCN(CCc3ccccc3)CCC2=O)cc1,.,.,.,-1%,.,.,.,.,.
COc1cc2c(C#N)c(N3CCCC3)nc(N)c2c(N)n1,5%,-5%,3%,1.3µM*,.,.,.,.,.
COc1ccccc1-c1n[nH]c(=S)n1-c1ccccc1,-12%,13%,8%,-13%,.,.,.,.,.
CCCCC1(C)NC(=S)N2N1C(=S)NC2(C)CCCC (configuration not stated),0%,6%,-7%,16µM*,?,21%,10%,2%,13%
O=C(NCSc1ccccc1)c1ccccc1,-7%,0%,-13%,.,.,.,.,.,.
COc1cc(/C=C2\SC(c3ccc(C)cc3)=NC2=O)cc(OC)c1O,7%,-6%,9%,14µM*,?,-7%,14µM*,?,?
Clc1ccc(CSc2nnc(/C=C/c3ccccc3)o2)cc1,-1%,0%,0.16µM*,3%,.,.,.,.,.
O=C(C1CCCN(Cc2ccccc2[N+](=O)[O-])C1)N1CCCC1 (configuration not stated),-3%,0%,-3%,28µM*,?,3%,5%,4%,-1%
COc1ccc(CN(CCC#N)C(=S)NC(=O)c2ccccc2)cc1,0%,18%,-25%,.,.,.,.,.,.
O=C(O)[C@H]1O[C@@H](Oc2ccc3ccc(=O)oc3c2)[C@H](O)[C@@H](O)[C@@H]1O,.,.,.,3%,.,.,.,.,.
CCCSC1=N/C(=C\c2ccc([N+](=O)[O-])o2)C(=O)S1,-14%,0%,-3%[2.29 µM],?,.,.,.,.,.
Cc1ncoc1C(=O)Nc1ncc([N+](=O)[O-])s1,-10%,4%,-46%,18µM*,?,-18%,1%,2%,11%
CC(=O)N[C@H]1CSSC[C@@H](C(=O)N2CCC[C@H]2C(=O)N2CCC[C@H]2C(=O)N[C@@H](CCCCN)C(=O)N[C@@H](CC(=O)O)C(N)=O)NC(=O)CNC(=O)[C@H](Cc2c[nH]c3ccccc23)NC(=O)[C@H](CCCNC(=N)N)NC(=O)[C@@H](Cc2ccc(Cl)c(Cl)c2)NC(=O)[C@H](Cc2cnc[nH]2)NC(=O)[C@H](CCC(=O)O)NC1=O,.,.,.,6%,.,.,.,.,.

# Screening data as filed in PubChem.
